Test results from PubChem BioAssay.
Active and inactive are the calls of the source. No rule for the calls is given here.

Biological target: Pantothenate synthetase (Mycobacterium tuberculosis (strain ATCC 25618 / H37Rv)) (UniProt P9WIL5)
Test: Recombinant Mtb pantothenate synthetase (PanC) inhibitors, coupled enzyme, confirmatory (AID 375);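 also: 0% = full reaction with vehicle and 100% = no enzyme background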
Conditions: coupled enzyme assay; at 10 µM, active compounds read high

Sequence of Pantothenate synthetase (Mycobacterium tuberculosis (strain ATCC 25618 / H37Rv)) (P9WIL5 whole entry, looked up): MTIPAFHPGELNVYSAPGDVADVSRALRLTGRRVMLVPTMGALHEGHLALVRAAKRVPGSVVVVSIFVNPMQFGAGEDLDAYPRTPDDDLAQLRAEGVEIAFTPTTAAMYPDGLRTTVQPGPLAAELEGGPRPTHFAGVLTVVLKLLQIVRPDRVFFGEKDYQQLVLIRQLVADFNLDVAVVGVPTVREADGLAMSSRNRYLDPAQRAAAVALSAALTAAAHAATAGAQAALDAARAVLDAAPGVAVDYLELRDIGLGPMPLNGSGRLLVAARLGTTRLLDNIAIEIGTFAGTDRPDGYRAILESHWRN

Row | SMILES | inhibition
1 | Cn1c(NC(=O)c2ccccc2NC(=O)C(C)(C)C)nc2ccccc21 | 0% (inactive)
2 | CCN(CC)CCN1C(=O)C(O)=C(C(=O)c2ccco2)C1c1ccccn1 (stereo not given) | 8% (inactive)
3 | COC(=O)C(NC(C)=O)(Nc1ccccn1)C(F)(F)F (stereo not given) | 1% (inactive)
4 | COC(=O)C1(C)NC(c2cccs2)C2C(=O)N(c3ccccc3F)C(=O)C21 (stereo not given) | 0% (inactive)
5 | CC(=O)Nc1c(Cl)n(C(C)=O)c2ccccc12 | 7% (inactive)
6 | C=CCNc1oc(-c2cccc3ccccc23)nc1C#N | 0% (inactive)
7 | COc1ccccc1NC(=O)c1oc2ccccc2c1NC(=O)c1cc(OC)c(OC)c(OC)c1 | 0% (inactive)
8 | CC1(C)CC(=O)c2sc(NS(C)(=O)=O)nc2C1 | 0% (inactive)
9 | COCCNC(=O)CN(C)S(=O)(=O)c1ccc(Br)cc1 | 0% (inactive)
10 | C=CCn1c(=O)[nH]c2cc(C(=O)N3CCN(c4cc(C)ccc4C)CC3)ccc2c1=O | 4% (inactive)
11 | COc1ccc(C2C3=C(CC(C)(C)CC3=O)Oc3ncn4nc(-c5cccnc5)nc4c32)cc1 (stereo not given) | 0% (inactive)
12 | O=C(NS(=O)(=O)c1ccc(NC(=O)C2CCCO2)cc1)c1ccccc1 (stereo not given) | 0% (inactive)
13 | COc1ccc(Cl)cc1C(=O)n1nc(C)cc1C | 0% (inactive)
14 | COc1cc(Cl)c(C)cc1NC(=O)COC(=O)c1cnc(C)cn1 | 0% (inactive)
15 | COc1ccc(OCC(O)Cn2c(Br)nc3c2c(=O)[nH]c(=O)n3C)cc1 (stereo not given) | 11% (inactive)
16 | CCc1cc(C(=O)OC)c(NC(=O)CCC(=O)O)s1 | 2% (inactive)
17 | COc1ccc(CNc2nc3nc(C)cc(C)n3n2)cc1OC | 1% (inactive)
18 | CCN(CC)CCN1C(=O)C(=O)/C(=C(/O)c2ccc(OC(C)C)cc2)C1c1ccncc1 (stereo not given) | 5% (inactive)
19 | CCOc1ccc(-c2nc(S(=O)(=O)c3ccccc3)c(NCc3cccnc3)o2)cc1 | 0% (inactive)
20 | Cc1ccnc(N2CCN(C(=O)CSc3nc4ccccc4nc3N3CCCCC3)CC2)c1 | 1% (inactive)

Row | SMILES | inhibition
21 | O=C(Nc1ccc2c(c1)OCO2)c1cc2ncc(Br)cn2n1 | 3% (inactive)
22 | CCN(CC)CCCC1(CN)OCCc2ccccc21 (stereo not given) | 0% (inactive)
23 | CCN(c1c(C)n(C)n(-c2ccccc2)c1=O)S(C)(=O)=O | 5% (inactive)
24 | Cc1cc(C)n(S(=O)(=O)c2cc(C(=O)O)c(Cl)cc2Cl)n1 | 0% (inactive)
25 | CCc1ccccc1OCCCCCNCCO | 3% (inactive)
26 | COc1ccc(C(CC(=O)O)NC(=O)c2ccccc2)cc1OC (stereo not given) | 0% (inactive)
27 | O=C(NC1CCN(Cc2ccccc2)CC1)C1CCN(S(=O)(=O)c2cccc3cccnc23)CC1 | 0% (inactive)
28 | COC(=O)C1=C(C)NC2=C(C(=O)CCC2)C1c1coc2ccccc2c1=O (stereo not given) | 6% (inactive)
29 | Cc1cc2ncc(-c3ccc(Cl)cc3)c(N)n2n1 | 0% (inactive)
30 | CCOC(=O)C1CCN(c2c(N(C)Cc3ccco3)c(=O)c2=O)CC1 | 0% (inactive)
31 | CC1CN(c2nc3ccccc3nc2C(C#N)C(=O)OC2CCCCC2)CC(C)O1 (stereo not given) | 2% (inactive)
32 | C=CCN(CC=C)C(=O)Nc1cc(Cl)ccc1OC | 0% (inactive)
33 | CCc1nnc(NC(=O)NCN2C(=O)C3C4C=CC(C4)C3C2=O)s1 (stereo not given) | 0% (inactive)
34 | CCOCCCNC(=O)c1cc2sc(Cl)cc2n1CC | 0% (inactive)
35 | CCOC(=O)c1c(C)n(C)c2c(C)cc(O)c(OC(C)=O)c12 | 0% (inactive)
36 | CCc1ccc(C2CC(c3cccc(OC)c3)n3nc(N)nc3N2)cc1 (stereo not given) | 3% (inactive)
37 | COC(=O)C1(C)NC(c2ccco2)C2C(=O)N(c3ccc(C)cc3)C(=O)C21 (stereo not given) | 4% (inactive)
38 | CCc1nnc(NC(=O)c2cc3c(s2)CCCCC3)s1 | 0% (inactive)
39 | Cc1ccc(C)c(N2CCN(C(=O)CCCn3c(=S)[nH]c4cc5c(cc4c3=O)OCO5)CC2)c1 | 0% (inactive)
40 | COc1ccc(NC(=O)C2CCCCN2S(=O)(=O)c2ccc(F)cc2)cc1 (stereo not given) | 0% (inactive)
